Source: PubChem (National Center for Advancing Translational Sciences (NCATS))
PLK1 PBD inh: inhibitors of human PLK1 polo-box domain binding. P53350. Plk1 PBD binding of FITC phosphopeptide, fluorescence polarization. Potency, µM, actives largely listed as inhibitors. 360,000 compounds, 2.8% hits. AID 720504; further: series mostly up to about 57 µM; nearly all actives have a fitted effect of over 65% in size
KAT2A inh: GCN5L2 (KAT2A) acetyltransferase inhibition; Q92830; 390,000 compounds, 0.21% hits; Potency, µM (series often up to 58.9 µM), actives largely listed as inhibitors; GCN5L2 HAT assay, ThioGlo1 CoA-SH fluorescence
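GCN5L2 (20 nM) in 50mM HEPES pH 7.5, 0.1mM EDTA, 0.01% Tween-20 preincubated 15 min with compounds at room temperature. Reaction started with H3(1-25) 75uM, acetyl-CoA 70uM, ThioGlo1 50uM; CoA-thiol fluorescence (Ex340/Em540) read at 0 and 20 min.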
VDR inhibitor: blocks the human vitamin D receptor; P11473; Potency, µM, actives largely listed as inhibitors; 400,000 compounds, 0.93% hits; VDR-SRC2-3 peptide fluorescence polarization, 2 h
Target sequence (P11473 whole entry, looked up): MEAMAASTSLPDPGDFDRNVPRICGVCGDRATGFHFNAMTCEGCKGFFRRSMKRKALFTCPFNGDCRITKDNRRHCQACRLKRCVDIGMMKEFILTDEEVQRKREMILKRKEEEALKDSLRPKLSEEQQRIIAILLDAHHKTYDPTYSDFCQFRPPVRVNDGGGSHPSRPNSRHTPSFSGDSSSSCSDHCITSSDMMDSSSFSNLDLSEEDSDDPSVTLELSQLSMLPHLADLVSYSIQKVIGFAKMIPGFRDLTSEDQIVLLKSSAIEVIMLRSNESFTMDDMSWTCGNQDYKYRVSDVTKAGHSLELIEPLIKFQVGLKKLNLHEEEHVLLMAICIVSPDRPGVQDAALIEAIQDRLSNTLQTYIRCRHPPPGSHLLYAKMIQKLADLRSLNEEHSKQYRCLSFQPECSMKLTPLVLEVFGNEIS
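Reagent solutions, kept cold and dark, are dispensed first; compounds are then pinned in at 23 nl, plates briefly spun, and incubated 2 h at ambient temperature. Inhibition of VDR–SRC2-3 peptide binding is read by fluorescence polarization.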
TDP1 inh: blocks human tyrosyl-DNA phosphodiesterase 1. AID 485290. Q9NUW8. recombinant TDP1, AlphaScreen DNA substrate cleavage. Potency, µM (highest dose often 130 µM), most hits filed as inhibitors. 350,000 compounds, 0.28% hits; further: nearly all actives have a fitted effect of over 40% in size
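Steps: enzyme plus compound, 15 min RT; add biotin/phosphotyrosine-FITC oligonucleotide (15 nM final), react 5 min; add donor/acceptor beads (10 ug/ml final), 10 min; read AlphaScreen. Tdp1 at 1 nM final.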
DT40 TDP1 CPT: growth inhibition of DT40 Tdp1-/-;hTDP1 cells with camptothecin (screen for TDP1 inhibitors) | AID 686979 | chicken DT40 Tdp1-/-;hTDP1 cells + 20 nM CPT, ATP luminescence, 48 h | 420,000 compounds, 12% hits | Potency, µM (titrated, usually from 46.2 µM), actives largely listed as inhibitors; further: nearly all actives have a fitted effect of over 55% in size
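Chicken DT40 Tdp1-/- cells complemented with human TDP1, 400 cells/well, exposed to compounds plus 20 nM camptothecin for at least 48 h at 37 C; viability read as ATP content by CellTiter-Glo luminescence.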
TDP1 cell noCPT: qHTS for Inhibitors of human tyrosyl-DNA phosphodiesterase 1 (TDP1): qHTS in cells in absence of CPT | 420,000 compounds, 15% hits | DT40 Tdp1-/- hTDP1 cells, no CPT, ATP luminescence, 48 h | AID 686978, 2013 | Potency, µM (series often up to 46.2 µM), actives largely listed as inhibitors; further: nearly all actives have a fitted effect of over 55% in size
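Compound effects on proliferation are scored in DT40 Tdp1-/-;hTDP1 cells in the absence of CPT. ATP levels (CellTiter-Glo luminescence) are recorded after a ≥48 hr, 37 °C incubation.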
Numbers stand for hits; - = inactive; ? = inconclusive; . = no result shown; [ ] = dose if it differs, or a comment. Rows were chosen to be rich in hits. Some 18% of all compounds tested hit in one or more screens of this group. The call rests on the fitted dose curve; in most records, active means well fitted curve in the direction sought with a large enough effect; inconclusive means small, poorly fitted or top-dose-only effect, or another doubt; inactive means no such curve, though single readings can be large; an effect the other way counts as inactive or inconclusive.

SMILES	PLK1 PBD inh	KAT2A inh	VDR inhibitor	TDP1 inh	DT40 TDP1 CPT	TDP1 cell noCPT
O=S(=O)(CCN1C=CC(C(F)(F)F)=NCC1)c1ccc(Cl)cc1Cl	-	-	-	-	-	-
COc1cc2nc(=S)n3[nH]c(COc4ccccc4C)nc3c2cc1OC	-	-	-	-	1.2µM	5.8µM
COc1ccc2c(c1)cc1c(=O)n(CC(=O)NC3CCCCC3)nc(C)n12	.	-	-	-	-	-
CCN(CC)CC(C)CNC(=O)c1cc(-c2ccc(Br)s2)nc2ccccc12 (centres undefined)	.	-	-	-	8.2µM	9.2µM
CCCOc1ccc([N+](=O)[O-])cc1C1NC(=S)NC(c2ccccc2)=C1C(=O)OCC (centres undefined)	-	-	-	-	?	20.6µM
O=C(CSc1nc(=O)[nH]c2c1CCCC2)Nc1cc(C(F)(F)F)cc(C(F)(F)F)c1	-	-	-	.	18µM	23µM
O=S(=O)(c1ccccc1)N1CN(c2ccc(F)cc2F)c2nc3ccccc3nc21	-	-	-	-	?	26µM
O=C(Nc1nc(-c2ccccc2)cs1)c1ccc2c(=O)n3c(nc2c1)CCCCC3	-	-	-	-	16µM	8.2µM
O=S(=O)(c1ccc(N2CCN(c3ccc(F)cc3)CC2)cc1)N1CCCC1	-	-	-	-	-	-
CCOC(=O)c1sc(=S)n(-c2ccccc2OC)c1N	21µM	-	-	-	?	23µM
Cc1cc(OCC(=O)Nc2ccc(Br)cc2)cc2c1C(=O)CC(C)(C)O2	-	-	-	-	29.1µM	23.1µM
CS(=O)(=O)c1ccccc1C(=O)Nc1cccc(-c2nc3ccccc3o2)c1	-	-	-	-	?	?
O=C(Nc1cccc(F)c1)N1CCC2(CC1)CCN(C(=O)c1cnccn1)CC2	.	-	-	.	-	-
Cc1ccc(N2C(=O)N3[C@H]4c5ccccc5OC[C@@H]4[C@@H](c4ccccc4)[C@@]3(C)C2=O)cc1	-	-	-	.	-	-
Cc1nonc1CN(C)C(=O)c1cc(COc2ccc(F)cc2Cl)on1	-	-	-	-	?	-
COc1ccccc1/C=N/NC(=S)NCc1ccco1	-	-	-	.	?	?
COc1ccc(-c2cc(C(=O)N(C)CC(=O)Nc3ccccc3C(F)(F)F)c3ccccc3n2)cc1OC	-	.	-	.	21µM	4.1µM
COc1ccc2oc3cc(NCCN(C)C)ccc3c(=O)c2c1	-	.	.	.	?	26µM
Cc1ccc(S(=O)(=O)Nc2cc(=O)[nH]c(SCC(=O)Nc3ccccc3Cl)n2)cc1	-	-	-	35.5µM	-	-
CC(=O)ON=C1C=CC(=C(C#N)c2ccccc2)C=C1	2.4µM	.	.	.	2.3µM	3.3µM
Nc1nn(-c2ccccc2)c(N)c1N=Nc1ccc2c(c1)OCO2	-	-	-	-	3.66µM	4.11µM
CC(C)(C)NC(=O)N1CCC(C(=O)O)CC1	.	-	-	-	-	-
COc1ccc(Br)c(C(=O)Nc2cc3c(cc2N2CCCCC2)n(C)c(=O)c(=O)n3C)c1	.	-	-	-	23µM	8.2µM
O=C(Nc1cc(C(F)(F)F)ccc1N1CCOCC1)c1ccco1	-	-	-	-	-	-
COc1ccc(-n2c(C)cc(C(=O)COC(=O)c3cc(NC(=O)c4cccs4)c(OC)c(OC)c3)c2C)cc1	-	-	-	-	?	?
SMILES	PLK1 PBD inh	KAT2A inh	VDR inhibitor	TDP1 inh	DT40 TDP1 CPT	TDP1 cell noCPT
CNc1ncncc1-c1ccccc1C	.	-	71µM	.	-	-
NC(=O)C1=CC2C3C=CC2(O)C(=O)OC3O1 (centres undefined)	-	.	-	.	5.2µM	5.8µM
COc1ccc(C=Cc2ccc3ccccc3n2)c(OC)c1	-	.	.	.	-	23µM
Cc1ccccc1-c1cncnc1Nc1ccccc1	.	-	45µM	.	-	-
O=C(Nc1ccc2c(c1)OCCO2)C(CCc1ccccc1)N(Cc1ccccc1)Cc1ccccc1 (centres undefined)	-	.	.	.	?	?
COCCCNC(=O)C1CCN(c2nc(C)cc(C)n2)CC1	-	-	-	-	-	-
Cc1onc(-c2ccccc2)c1C(=O)N=C(N)c1ccc(C(F)(F)F)cc1	-	-	-	-	-	-
COc1ccc(N(CC(=O)N2CCN(c3cccc(Cl)c3)CC2)S(=O)(=O)c2c(C)noc2C)cc1	-	-	-	-	16µM	18µM
CC(OC(=O)c1cc(=O)[nH]c2ccccc12)C(=O)NCc1ccccc1 (centres undefined)	-	-	-	-	-	-
CCOc1ccc(NC(=O)CSc2nccn2-c2cccc(C)c2C)cc1	.	-	-	-	18µM	18µM
Cc1ccc(C(=O)NC(=S)Nc2ccc(-c3cc4ccccc4oc3=O)cc2)c(C)c1	-	-	-	-	?	23µM
CS/C(=N\S(=O)(=O)c1cccs1)Nc1ccc(Cl)cc1	-	-	-	-	-	?
Cc1csc(NC(=O)c2ccc(S(=O)(=O)N(C)c3ccccc3)cc2)n1	-	-	-	-	12µM	13µM
Cc1cc2c(c(-c3cnccn3)c1)OC(CNC(=O)c1c(F)cccc1Cl)C2 (centres undefined)	.	.	.	.	-[9.04 µM]	?
COC(=O)C/C=C\[C@@H](C)[C@@H](/C=N\OC[C@@H](O)[C@H]1O[C@H]2OC(C)(C)O[C@H]2[C@@H]1O)OC	.	.	.	-[21 µM]	.	.
COc1ccc(NC(=O)c2cc3c(=O)n(Cc4cccs4)ccc3nc2C)c(OC)c1	.	-	-	-	16.4µM	?
c1ccc(COc2ncnc3c2ncn3CCCN2CCN(Cc3cccc4ccccc34)CC2)cc1	-	.	.	.	?	9.2µM
O=C(Cc1ccccc1)N/N=C/c1cc(Br)cc(Br)c1O	-	?	-	.	?	?
Cn1ncc2cc3c(Nc4ccc(Cl)cc4)cccc3nc21	-	.	.	.	20.6µM	11.6µM
Cc1cc2c(s1)c1cnn(Cc3cc(C(F)(F)F)cc(Cl)c3F)c(=O)c1n2C	.	.	.	-	.	.
CCc1nn2c(-c3ccccc3OC)ccnc2c1-c1ccccc1	.	-	-	-	?	21µM
C=C(C)C(=O)/C=C/c1ccc(Br)cc1	.	.	18µM	-	.	.
COc1ccc(/C=C/C(=O)NC2CCCCCCC2)cc1S(=O)(=O)N1CCOCC1	-	-	-	-	21µM	21µM
OC[C@@H]1CN(Cc2ccc(F)cc2)C[C@H](n2cnc3c(N4CCCC4)ncnc32)O1	-	.	.	.	?	?
CCC(=O)N1CCc2cc(S(=O)(=O)CCC(=O)N3CCN(c4cccc(Cl)c4)CC3)ccc21	.	-	-	-	21µM	9.2µM
Cc1ccc(C(=O)NCCc2nnc3ccc(NCCCN4CCOCC4)nn23)cc1	-	-	-	-	-	-
CCCCc1c(-c2ccccc2OC)ncn1CCc1cccc(Cl)c1	-	.	.	.	16µM	21µM
